TDP1 block – inhibitors of human tyrosyl-DNA phosphodiesterase TDP1; recombinant TDP1, AlphaScreen DNA substrate cleavage; Potency, µM (highest dose often 130 µM), inactives show at the highest dose activity change, negative = inhibition, most hits filed as inhibitors; hit rate 0.28% among 350,000; note: % is set by controls: 0 for no effect and ±100 for the full control effect; nearly all actives have a fitted effect of over 40% in size
Target sequence (Q9NUW8 whole entry, looked up): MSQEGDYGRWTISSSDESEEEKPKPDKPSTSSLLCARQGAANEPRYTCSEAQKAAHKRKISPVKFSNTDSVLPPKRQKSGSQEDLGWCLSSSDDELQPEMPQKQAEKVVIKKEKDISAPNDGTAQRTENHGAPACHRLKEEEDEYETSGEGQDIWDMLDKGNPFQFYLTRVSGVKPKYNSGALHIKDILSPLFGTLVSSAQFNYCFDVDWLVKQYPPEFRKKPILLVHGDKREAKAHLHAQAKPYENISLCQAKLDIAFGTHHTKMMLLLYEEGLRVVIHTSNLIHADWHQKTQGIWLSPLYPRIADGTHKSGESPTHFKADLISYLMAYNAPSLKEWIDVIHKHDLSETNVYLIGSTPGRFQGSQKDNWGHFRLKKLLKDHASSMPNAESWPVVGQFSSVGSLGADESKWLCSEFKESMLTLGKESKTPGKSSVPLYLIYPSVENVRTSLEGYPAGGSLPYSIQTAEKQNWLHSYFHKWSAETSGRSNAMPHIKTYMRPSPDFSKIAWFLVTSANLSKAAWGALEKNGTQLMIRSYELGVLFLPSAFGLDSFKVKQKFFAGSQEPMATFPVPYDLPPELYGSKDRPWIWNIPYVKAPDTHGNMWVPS
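Compounds were preincubated with Tdp1 (1 nM final) for 15 min at room temperature before substrate (15 nM final) started a 5 min reaction; beads (10 ug/ml final) were then added for 10 min before AlphaScreen detection.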
TDP1 cell CPT – growth inhibition of DT40 Tdp1-/-;hTDP1 cells with camptothecin (screen for TDP1 inhibitors). hit rate 12% among 420,000. Potency, µM (top dose mostly 46.2 µM), for inactives: at the top dose activity change, negative = growth inhibition, usual class: inhibitors. chicken DT40 Tdp1-/-;hTDP1 cells + 20 nM CPT, ATP luminescence, 48 h. AID 686979; note: % is set by controls: 0 for no effect and ±100 for the full control effect; nearly all actives have a fitted effect of over 55% in size
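Cell growth measured by CellTiter-Glo luminescence after a minimum 48 h, 37 C compound exposure with 20 nM CPT in Tdp1-knockout DT40 cells stably expressing hTDP1, seeded 400/well; qHTS titration format.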
DT40 TDP1 no CPT – qHTS for Inhibitors of human tyrosyl-DNA phosphodiesterase 1 (TDP1): qHTS in cells in absence of CPT | DT40 Tdp1-/- hTDP1 cells, no CPT, ATP luminescence, 48 h | Potency, µM (doses to about 46.2 µM), inactives show at the highest dose activity change, negative = growth inhibition, hits mostly inhibitors | hit rate 15% among 420,000; note: % is set by controls: 0 for no effect and ±100 for the full control effect; nearly all actives have a fitted effect of over 55% in size
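Luminescent ATP content (CellTiter-Glo) served as the growth readout. Knockout chicken DT40 cells expressing human TDP1 were exposed to compounds without camptothecin for a minimum 48 hr at 37 °C.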
ClpP mod – qHTS Assay for Activators of ClpP; hit rate 1.9% among 340,000; purified B. subtilis ClpP, FRET peptide cleavage, 20 min; Potency, µM (top dose mostly 57.5 µM), without a hit: top-dose activity change, negative = active; ATP-dependent Clp protease proteolytic subunit (Bacillus subtilis (strain 168)), P80244; active = well fitted falling curve with a large enough effect; inconclusive = small, poorly fitted or top-dose-only effect; inactive = no such curve, though single readings can be large or run the other way; note: the source files actives as falling curves though it sought activators and does not explain the sign; nearly all actives have a fitted effect of over 65% in size
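ClpP 10 microg/mL final, pH 8 Tris/KCl buffer with BSA, glycerol, Tween-20; compound pinned in; FRET-FV substrate; RT 20 min; Ex320/Em430; ΔFRET vs ADEP 5.8 microM, DMSO, no enzyme.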
* marks the source's active call; other numbers are inactive results; u = inconclusive; x = not tested or not shown; [ ] = dose if it differs, or a comment. Compounds with a hit are over-represented: about 17% of the library has one in this group of screens. Unless noted, calls come from the whole dose curve; as a rule, active = well fitted curve in the direction sought with a large enough effect; inconclusive = small, poorly fitted or top-dose-only effect, or another doubt; inactive = no such curve, though single readings can be large; an effect the other way counts as inactive or inconclusive. Potency is the fitted concentration of half-maximal effect.

SMILES	TDP1 block	TDP1 cell CPT	DT40 TDP1 no CPT	ClpP mod
NCCCC[C@H]1CN=C(N)N1CCC12CC3CC(CC(C3)C1)C2	-2%	u	u	1%
Cc1cc(C(=O)COc2cc(F)ccc2[N+](=O)[O-])c(C)n1CC1CCCO1 (configuration not stated)	7%	u	u	-4%
C#CCN1C(=O)C(O)(CC(=O)c2ccc(OC)c(OC)c2)c2cc(Br)ccc21 (configuration not stated)	x	4.6µM*	6.5µM*	-7%
O=C(Cc1nnc(-c2cc3ccccc3[nH]2)o1)Nc1cc(C(F)(F)F)ccc1Cl	-4%	x	x	x
CC(=O)c1cccc(CN2CCC(C(=O)Nc3ccc(Oc4cccnc4)cc3)CC2)c1	3%	u	23µM*	1%
CC(=O)c1ccc(NC(=S)NC(=O)/C=C/c2ccccc2)cc1	-2%	2%	19%	0%
COc1ccc2[nH]cc(CCNc3cc(-c4cccc(C#N)c4)ncn3)c2c1	x	21µM*	u	x
CCCCC(=O)N(c1ccc2oc(C)c(C(C)=O)c2c1)S(=O)(=O)c1ccc(F)cc1C	0%	15µM*	10µM*	-3%
CCOC(=O)CCC(NC(=O)c1ccc(Nc2nc3ccccc3nc2C(=O)OCC)cc1)C(=O)OCC (configuration not stated)	x	10µM*	7.3µM*	2%
Cc1ccccc1C(=O)NNC(=O)CSc1nc(-c2ccccc2)cc(=O)[nH]1	-5%	-10%	u	x
Cc1ccc(C(=O)NCCC(=O)N2CCOCC2)cc1	0%	-4%	21%	0%
COc1ccc(-c2ccccc2)cc1NC(=O)C1(C)CCN1C(=O)C(C)C (configuration not stated)	x	u	-52%	-1%
CON(C)C(=O)CC1(CN(Cc2ccccc2)C(=O)OC(C)(C)C)CCCCC1	-10%	18µM*	18µM*	-1%
Cc1ccc(NC(=S)NNC(=S)Nc2ccc(C)cc2)cc1	x	6.5µM*	2.3µM*	0%
CCC(C(N)=NCCc1ccc(OC)c(OC)c1)c1ccccc1 (configuration not stated)	x	15µM*	8.2µM*	-1%
CC(=O)N1CCc2cc(CNS(=O)(=O)c3ccc(Cl)s3)ccc21	5%	u	15µM*	0%
CC(=O)C(C)Oc1ccc(Cc2ncc(C(F)(F)F)cc2Cl)cc1 (configuration not stated)	-8%	-5%	-7%	x
CC(=O)c1cc2c(cc1NS(=O)(=O)c1ccc(C)cc1)OCCO2	0%	23µM*	21µM*	1%
FC(F)(F)c1nc2ccccc2n2c(-c3ccc(Cl)cc3)nnc12	5%	7.3µM*	12µM*	13µM*
O=C(NCCCN1CCCC1=O)C1CCN(S(=O)(=O)c2cc(C(F)(F)F)ccc2Cl)CC1	0%	15µM*	u	-1%
OCC1OC(n2cnc3c(NCc4ccccc4O)ncnc32)C(O)C1O (configuration not stated)	x	1.3µM*	1.5µM*	-3%
CCc1sc(Nc2ccc(C)cc2Br)nc1-c1cc2cccc(OC)c2oc1=O	4%	u	u	-5%
COc1cccc(C(=O)n2nc(-c3cccnc3)nc2NCc2ccc(F)cc2)c1	4%	-18%	u	1%
CCn1c(SCC(=O)N2CCN(c3ccc(F)cc3)CC2)nc2ccccc2c1=O	1%	21µM*	u	-4%
CC(=O)c1cc(F)c(N2CCN(c3ccc([N+](=O)[O-])cc3F)CC2)cc1C	5%	u	-26%	1%
SMILES	TDP1 block	TDP1 cell CPT	DT40 TDP1 no CPT	ClpP mod
O=C(O)c1ccc(-n2cccc2/C=N\NC(=O)c2cc3cc(Br)ccc3o2)cc1	1.1µM*	13%	0%	x
Cc1nc2ccccc2n1CCCOc1ccccc1	5%	u	23µM*	-2%
CCCCOc1ccc(C2c3c(-c4ccccc4O)n[nH]c3C(=O)N2Cc2ccncc2)cc1OC (configuration not stated)	9%	u	23µM*	0%
CCSc1ncc(Cl)c(C(=O)Nc2c(C(=O)c3ccc(C)c(F)c3)oc3ccccc23)n1	6%	-12%	-4%	4%
O=C1NC(=O)/C(=C/c2cc3c(cc2Br)OCO3)S1	x	7%	u	x
O=S(=O)(NCc1ccc(F)cc1)c1ccc2[nH]c3c(c2c1)CCCC3	9%	u	16µM*	-14%
Cc1cccc(C(=O)N2CCNC(=O)C2CC(=O)Nc2cccc(Cl)c2)c1 (configuration not stated)	1%	2%	2%	0%
CN(C)c1ccc(N=Nc2ccccc2C(=O)OCC(=O)NCC2CCCCC2)cc1	3%	u	21µM*	1%
CC1(C)OC2OC(C(=O)N/N=C/c3ccccc3F)C3OC(C)(C)OC3C2O1 (configuration not stated)	0%	1%	-3%	x
COc1ccc2nc(-c3ccccc3)nc(C3CCCCC3)c2c1	-19%	-9%	u	u
O=C(Oc1ccccc1)N1CCC2(CC1)CCN(c1ccncc1)CC2	x	15µM*	15µM*	x
Cc1ccc(Cl)cc1NC(=O)C(Cc1ccccc1)NS(=O)(=O)c1cccc2nsnc12 (configuration not stated)	2%	u	u	-1%
COC(=O)C1N2C(=O)N(C)[C@H](C(=O)OC)[C@H]2SC1(C)C (some centres not stated)	x	-9%	-3%	2%
COC(=O)CNC(=O)C(=O)OC	4%	5%[4.12 µM]	-2%[4.12 µM]	x
O=[N+]([O-])c1ccc(O)c(C=Nc2cccc3ccccc23)c1	5%	16%	-15%	x
COC(C[C@H]1O[C@H]1[C@H](O)[C@H](C)OCc1ccccc1)OC	0%	2%	0%	-1%
CC(C)(C)c1ccc(OCC(=O)NCc2ccco2)cc1	2%	-13%	u	2%
Cc1[nH]c(=O)[nH]c(=O)c1CSCC(=O)OCC(=O)Nc1ccccn1	2%	-23%	9%	x
Cc1cc2oc3ccc(NCCCn4ccnc4)cc3c(=O)c2cc1C	x	u	15µM*	1%
Cc1ccccc1OCCSCc1nc2ccccc2[nH]1	2%	16µM*	u	-2%
CCOC(=O)C(C)OC(=O)C1=C(C)NC(=O)NC1c1ccc2c(c1)OCO2 (configuration not stated)	x	3.7µM*	4.1µM*	1%
Cc1n[nH]c(C)c1S(=O)(=O)N1CCCC(C(=O)Nc2ccc(Cl)cc2)C1 (configuration not stated)	0%	u	7.3µM*	-2%
O=C1NC(Cc2ccc(O)cc2)c2nc3ccc(Br)cc3c(=O)n2-c2ncccc21 (configuration not stated)	x	-14%	u	-8%
Cc1ncc(CN2CCC(C(=O)Nc3cccc(-c4cscn4)c3)CC2)cn1	3%	u	u	-1%

Source: PubChem BioAssay (National Center for Advancing Translational Sciences (NCATS))
